Test systems include RPMI-8226 leukemia; OVCAR-4 ovarian; SK-OV-3 ovarian; IGROV1 ovarian; OVCAR-3 ovarian; HS 578T breast; NCI/ADR-RES ovarian; T-47D breast; OVCAR-5 ovarian; OVCAR-8 ovarian.
Assay in all cases: NCI-60 one-dose screen, 48 h (100 = growth as untreated, 0 = no growth, -100 = all killed)
Holding throughout (settings): 10 µM

Structures are written as SMILES. About 83,000 compounds went through this panel and 20% of them were active in at least one assay; those are over-represented in the sample as a whole.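 For each line, cells grew in 96-well plates with the test compound present at a single concentration for 48 hours.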 A number with no mark means an inactive call. Calls of active or inactive are those of the source. The calls were made as follows: active = growth percent below 10; inactive = the rest.

As for `C=C(Cl)[C@@](Cl)(CBr)CC[C@@H](Br)C(C)(C)Cl`, the growth with RPMI-8226 leukemia is -59.4% (active); with OVCAR-4 ovarian, -37% (active); with SK-OV-3 ovarian, 93.5%; in the test with IGROV1 ovarian, 29.6%; with OVCAR-3 ovarian, -96.2% (active); in the test on HS 578T breast it was -29% (active). Also, the figures for the growth with NCI/ADR-RES ovarian and in the test with T-47D breast were -66.6% (active) and -58.9% (active), respectively.
In the case of `Cc1nc2ccc(CN(C)c3ccc(C(=O)N[C@@H](CCC(=O)O)C(=O)O)s3)cc2c(=O)[nH]1`, the growth in the test on RPMI-8226 leukemia was 56.6%; in the test with OVCAR-5 ovarian, 67.6%; with SK-OV-3 ovarian, 55.3%; in the test with IGROV1 ovarian it was 71.8%; in the test on OVCAR-3 ovarian it was 57.3%; with HS 578T breast it was 73.2%. Further, the growth in the test with NCI/ADR-RES ovarian is 43.8%.
Consider `COc1ccc2c(c1)nc(N)c1c3cccnc3cn21`, for which the growth in the test with RPMI-8226 leukemia was 34.3%; in the test with OVCAR-8 ovarian, 4.95% (active); with SK-OV-3 ovarian it was 9.24% (active); with IGROV1 ovarian, 17.8%; in the test on OVCAR-3 ovarian it was 20.4%; with HS 578T breast it was 43.1%. In addition, the growth with NCI/ADR-RES ovarian was -2.31% (active); with T-47D breast it was 62.6%.
On to `O=C(Nc1ccc(Cl)c([N+](=O)[O-])c1)Nc1nc2ccccc2s1`, for which the growth in the test on RPMI-8226 leukemia is 7.17% (active); in the test on OVCAR-8 ovarian, 85.3%; in the test on OVCAR-4 ovarian, 67.1%; with SK-OV-3 ovarian, 84.9%; in the test with OVCAR-3 ovarian, 79.5%; with HS 578T breast, 103%. For the same molecule, the growth in the test with NCI/ADR-RES ovarian was 80.9%; in the test on T-47D breast, 36.8%.
Turning to `CN1CC[C@@H](c2c(O)cc(O)c3c(=O)cc(-c4ccccc4Cl)oc23)[C@@H](O)C1`, the growth was -32.3% (active) in the test on RPMI-8226 leukemia; 16.4% in the test on OVCAR-5 ovarian; -26.7% (active) with OVCAR-4 ovarian; 47.6% with SK-OV-3 ovarian; -37.1% (active) with IGROV1 ovarian; 13.6% in the test on OVCAR-3 ovarian. For the same molecule, the figures for the growth in the test with HS 578T breast, in the test with NCI/ADR-RES ovarian and in the test on T-47D breast were 12.9%, 12.2% and 4.59% (active), respectively.
On to `O=C1OCC2=C1C(c1cccc(Br)c1)c1cc3c(cc1N2CCO)CCC3` (configuration not stated), for which the growth was 19% in the test with RPMI-8226 leukemia; 22.4% in the test on OVCAR-5 ovarian; 54.6% in the test with OVCAR-4 ovarian; 28.8% with SK-OV-3 ovarian; 20.3% in the test on IGROV1 ovarian; -62.5% (active) in the test with OVCAR-3 ovarian. Also, the growth was 6.91% (active) in the test with HS 578T breast, -5.39% (active) in the test with NCI/ADR-RES ovarian and 71.5% in the test with T-47D breast.
Consider `CSc1cc(SC)ncn1`, for which the growth with OVCAR-8 ovarian was 105%; with OVCAR-5 ovarian it was 105%; in the test with OVCAR-4 ovarian, 113%; in the test with SK-OV-3 ovarian, 104%; in the test with IGROV1 ovarian it was 116%; with OVCAR-3 ovarian, 124%. Moreover, the growth was 115% in the test on HS 578T breast and 118% in the test on NCI/ADR-RES ovarian.
As for `COc1cccc(-c2cc(-c3cccc(NS(C)(=O)=O)c3)nc(N)c2C#N)c1O`, the growth in the test on OVCAR-8 ovarian is 42.4%; in the test with OVCAR-5 ovarian, 84.1%; in the test on OVCAR-4 ovarian it was 52.8%; with SK-OV-3 ovarian, 27.2%; with IGROV1 ovarian it was 91.2%; with OVCAR-3 ovarian, -16% (active). In addition, the growth in the test with HS 578T breast was 52.8%.
On to `O=c1oc2cc(OS(=O)(=O)c3ccccc3)ccc2c2c1CCCCC2`, for which the growth in the test with RPMI-8226 leukemia was 23.4%; in the test with OVCAR-8 ovarian it was 60.4%; with OVCAR-4 ovarian it was 53.7%; in the test with SK-OV-3 ovarian it was 84.3%; in the test with IGROV1 ovarian it was 83.4%; with OVCAR-3 ovarian, 81.5%. Moreover, the growth is 75.6% in the test with HS 578T breast, 56% in the test with NCI/ADR-RES ovarian and 24.8% in the test with T-47D breast.
Take `O=C(O)CN1C(=O)c2cccc3cccc(c23)C1=O`: the growth in the test with OVCAR-8 ovarian was 98.8%; in the test on OVCAR-5 ovarian, 105%; with OVCAR-4 ovarian, 100%; in the test with SK-OV-3 ovarian, 94%; in the test with IGROV1 ovarian, 111%; with OVCAR-3 ovarian, 118%. Further, the growth in the test with HS 578T breast is 108%; in the test with NCI/ADR-RES ovarian it was 102%; in the test with T-47D breast, 90.1%.
Consider `CO/N=C(/C(=O)NC1C(=O)N2C(C(=O)O)=C(COC(N)=O)CSC12)c1ccco1` (configuration not stated), for which the growth with OVCAR-8 ovarian was 108%; in the test with OVCAR-5 ovarian it was 108%; with OVCAR-4 ovarian it was 106%; in the test with SK-OV-3 ovarian, 114%; in the test on IGROV1 ovarian, 109%; with OVCAR-3 ovarian, 122%. The growth in the test with HS 578T breast was 116%; in the test with NCI/ADR-RES ovarian, 110%; with T-47D breast it was 101%.
On to `O=C1NC(=O)N(Cc2ccccc2)CC1Br` (configuration not stated), for which the growth with OVCAR-8 ovarian is 61.9%; with OVCAR-5 ovarian, 85.3%; in the test with OVCAR-4 ovarian, 77.7%; with SK-OV-3 ovarian, 87%; in the test with IGROV1 ovarian, 56.9%; with OVCAR-3 ovarian, 92.9%. The growth in the test on HS 578T breast is 114%; in the test with NCI/ADR-RES ovarian, 56.6%; in the test on T-47D breast, 57%.
On to `CCN(CC)CCC(=O)Nc1cccc2c1C(=O)c1c(c(O)c3ccccc3c1O)C2=O`, for which the growth in the test with OVCAR-8 ovarian was 45.3%; with OVCAR-5 ovarian, 80.9%; in the test with OVCAR-4 ovarian, 60.2%; in the test with SK-OV-3 ovarian it was 63.6%; in the test with IGROV1 ovarian, 36.9%; in the test on OVCAR-3 ovarian, 64.8%. Moreover, the growth is 76.6% in the test with HS 578T breast, 46.9% in the test with NCI/ADR-RES ovarian and 41.2% in the test with T-47D breast.
On to `COc1ccc(CN2CCC(N3CCCC3=O)c3cc(Cl)ccc32)cc1` (configuration not stated), for which the growth was 104% in the test on OVCAR-8 ovarian; 93.3% with OVCAR-5 ovarian; 95.3% in the test on OVCAR-4 ovarian; 105% with SK-OV-3 ovarian; 104% in the test with IGROV1 ovarian; 120% in the test with OVCAR-3 ovarian. In addition, the growth in the test on HS 578T breast is 99.3%; in the test on NCI/ADR-RES ovarian, 90.2%; with T-47D breast, 89.5%.
Take `CCOC(=O)CCC(NC(=O)c1ccc(N)cc1)C(=O)OCC` (configuration not stated): the growth is 105% in the test with OVCAR-8 ovarian; 89.6% in the test with OVCAR-5 ovarian; 95.7% in the test with OVCAR-4 ovarian; 109% with SK-OV-3 ovarian; 105% in the test with IGROV1 ovarian; 106% with OVCAR-3 ovarian. The figures for the growth in the test with HS 578T breast, in the test with NCI/ADR-RES ovarian and with T-47D breast were 113%, 102% and 101%, respectively.
